Test results: paper PMC4336329 (PLoS ONE, 2015)
About 14,000 (4.5%) of roughly 310,000 compounds showed an effect of 50% or more. Effects have a minus sign here. The list comes from a sample in which strong results are over-represented; it also holds similar structures and randomly drawn compounds.

The compounds below were run against human ether-à-go-go-related gene (hERG) potassium channel (human, UniProt Q12809) (assay: primary screen, population patch clamp on CHO cells stably expressing hERG; higher = less effect of the substance).
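Further: peak tail current of the secondary pulse compared with the same well before compound.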

Chain of human ether-à-go-go-related gene (hERG) potassium channel (Q12809 whole entry, looked up): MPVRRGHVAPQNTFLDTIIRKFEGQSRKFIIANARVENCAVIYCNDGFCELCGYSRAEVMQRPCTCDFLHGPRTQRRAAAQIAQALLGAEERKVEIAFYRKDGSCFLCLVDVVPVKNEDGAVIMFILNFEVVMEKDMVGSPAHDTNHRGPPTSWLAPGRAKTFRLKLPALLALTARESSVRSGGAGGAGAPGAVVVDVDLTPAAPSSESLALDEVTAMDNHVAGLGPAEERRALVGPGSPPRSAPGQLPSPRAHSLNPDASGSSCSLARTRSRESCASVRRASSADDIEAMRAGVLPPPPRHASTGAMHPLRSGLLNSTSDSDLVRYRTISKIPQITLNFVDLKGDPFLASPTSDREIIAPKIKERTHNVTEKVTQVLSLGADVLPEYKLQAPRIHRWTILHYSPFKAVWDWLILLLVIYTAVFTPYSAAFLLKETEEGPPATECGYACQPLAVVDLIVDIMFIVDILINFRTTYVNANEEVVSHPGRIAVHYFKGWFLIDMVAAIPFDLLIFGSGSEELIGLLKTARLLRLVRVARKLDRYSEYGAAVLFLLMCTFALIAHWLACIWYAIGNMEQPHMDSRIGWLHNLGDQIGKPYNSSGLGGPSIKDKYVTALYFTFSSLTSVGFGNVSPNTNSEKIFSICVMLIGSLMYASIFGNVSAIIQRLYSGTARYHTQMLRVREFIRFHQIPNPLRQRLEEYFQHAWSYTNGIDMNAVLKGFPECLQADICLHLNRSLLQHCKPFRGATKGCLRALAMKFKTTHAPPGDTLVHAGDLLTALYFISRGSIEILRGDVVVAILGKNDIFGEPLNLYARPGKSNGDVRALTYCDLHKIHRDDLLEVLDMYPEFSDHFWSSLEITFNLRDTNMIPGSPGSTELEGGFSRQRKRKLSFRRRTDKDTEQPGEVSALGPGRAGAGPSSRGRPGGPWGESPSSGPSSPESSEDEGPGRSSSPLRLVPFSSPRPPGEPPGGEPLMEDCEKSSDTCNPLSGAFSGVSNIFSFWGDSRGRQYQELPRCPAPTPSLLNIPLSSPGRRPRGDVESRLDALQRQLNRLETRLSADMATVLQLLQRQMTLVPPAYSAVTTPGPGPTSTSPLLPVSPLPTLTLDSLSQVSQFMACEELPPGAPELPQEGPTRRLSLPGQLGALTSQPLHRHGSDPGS

| SMILES | hERG current change (%, negative = inhibition) at 10uM [%] |
| --- | --- |
| O=C(CN(C(=O)CCC(=O)Nc1ccccn1)c1ccc2c(c1)OCO2)NCc1ccc(F)cc1 | 9.42 |
| COc1ccc(C(CC(=O)N2CCCCC2)C(C)C)cc1 (stereo not shown) | 15.8 |
| CC(Oc1cc2oc(=O)c3c(c2cc1Cl)CCCC3)C(=O)NCc1ccncc1 (stereo not shown) | -41.8 |
| O=C(CCCOc1ccccc1)N1CCN(c2ccccn2)CC1 | -8.9 |
| C/C(=N\NC(=O)C1(C)CC1(Br)Br)c1ccc(NC(=O)c2ccc(C)o2)cc1 (stereo not shown) | -8.92 |
| CCc1ccc(NC(=O)c2cnn(-c3ccccc3)c2C2CCNCC2)cc1.Cl | -60 |
| Cl.Fc1ccc(C(OCCN2CCCC2)c2ccc(F)cc2)cc1 | -71.3 |
| c1ccc(-n2ncc3c(NCCCN4CCOCC4)ncnc32)cc1 | -11 |
| Cc1cccc(C(=O)NCC(=O)N2CC=C(c3ccccc3)CC2)c1 | -40.9 |
| C/C(=N/O)c1ccc2c(c1)OCCOCCOc1cc(/C(C)=N/O)ccc1OCCOCCO2 | -77.3 |
| N#C/C(=N\Nc1ccc(Cl)cc1)C(=N)N1CCCCC1 | -31.1 |
| Cc1ccc(C(c2nnnn2Cc2cccs2)N2CCN(Cc3ccc4c(c3)OCO4)CC2)cc1 (stereo not shown) | -75.3 |
| CCOc1ccc2nc(N(CCN(C)C)C(=O)c3ccc4ccccc4c3)sc2c1.Cl | 4.67 |
| Cc1ccc(O)c(C2=Nc3ccccc3N=C(c3cccs3)C2)c1 | 12 |
| COc1ccc(C(=O)OCC(=O)Nc2sccc2C(N)=O)cc1OC | -0.284 |
| CCCCNc1nc2c(c(=O)n(C)c(=O)n2C)n1CCC | 9.61 |
| CCN(CC)C(=O)c1ccc(CS(=O)(=O)c2ccc(OC)cc2)o1 | -0.122 |
| O=C(c1cccc(S(=O)(=O)N2CCCCC2)c1)N1CCCCC1 | 5.7 |
| C[C@]12CC[C@H](O)C[C@H]1CC[C@@H]1C2CC[C@]2(C)[C@@H](C3=CC(=O)OC3)[C@@H](O)C[C@]12O (stereo partly shown) | 21.1 |
| CC1CN(C)C(C)C/C1=N\Oc1ccc([N+](=O)[O-])cc1.Cl (stereo not shown) | -78.6 |
| CC(C)c1ccc(NC(=O)CNC(=O)Cn2ccc3ccccc3c2=O)cc1 | 16.7 |
| C=CCn1c(=O)c2ccccc2n2c(SCC(N)=O)nnc12 | 2.96 |
| O=C(Nc1ncc(S(=O)(=O)c2ccc([N+](=O)[O-])cc2)s1)c1cccnc1 | -2.29 |

| SMILES | hERG current change (%, negative = inhibition) at 10uM [%] |
| --- | --- |
| COc1ccc(C(=O)NC(C)CCc2ccccc2)cc1 (stereo not shown) | -2.64 |
| Cc1ccc2nc(SCC(=O)Nc3cc([N+](=O)[O-])ccc3F)[nH]c2c1 | -57.4 |
| CCCN1C(=O)C(O)(CC(=O)c2ccc3c(c2)OCCO3)c2ccccc21 (stereo not shown) | 7.24 |
| O=C(O)c1cc2n(n1)C(C(F)(F)F)CC(c1ccco1)N2 (stereo not shown) | 22.2 |
| CCCCC1=CC2=CC(=O)C(C)(OC(=O)CC)C(=O)C2=CN1CCOC (stereo not shown) | -5.6 |
| COc1ccc2c(-c3ccccc3)cc(N3CCOCC3)nc2c1.O=C(O)C(=O)O | 3.22 |
| COc1ccc(NC(=O)CN(C)S(=O)(=O)c2ccc3c(c2)n(C)c(=O)c(=O)n3C)cc1 | 14 |
| O=C(NCCN1CCOCC1)[C@H](Cc1ccccc1)N1C(=O)c2ccccc2C1=O | -2.06 |
| CC1(C)CC(=O)C2=C(C1)NC(=O)CC2c1cc(F)ccc1F (stereo not shown) | -21.6 |
| O=C(Nc1ccc(F)cc1)N1CCN(c2nc3ccccc3s2)CC1 | 1.48 |
| N#CCc1nc(CSc2nc3ccccc3s2)cs1 | -2.16 |
| COCC(=O)N1CCc2ccc(NC(=O)c3ccc(C(F)(F)F)cc3)cc2C1 | -38.3 |
| CCOC(=O)N1CCN(S(=O)(=O)c2ccc3c(c2)oc(=O)n3C)CC1 | -0.295 |
| O=C(COC(=O)c1cc2c(s1)CCCC2)NCc1ccccc1Cl | 1.44 |
| Cc1ccc2cccnc2c1N | 4.5 |
| N#Cc1cnn2c(C(F)(F)F)c3c(nc12)CCCC3 | -5.18 |
| C[C@H]1CN=C(Nc2ccccc2)N1CCC1CCCC1 | -10.6 |
| CSc1ccc(CN(C)CCc2ccccn2)cc1.O=C(O)C(=O)O | -64.4 |
| Cl.c1ccc2c(c1)oc1c(NCCN3CCOCC3)ncnc12 | -5.4 |
| Nn1c(SCC(=O)NC(=O)Nc2ccc3c(c2)OCCO3)nnc1C1CC1 | 14.3 |
| Cc1ccc(NC(=O)C2CCCN(c3ncccn3)C2)cc1F (stereo not shown) | -0.00042 |
| COc1cccc(OCC(O)CN2CCc3ccccc3C2)c1.Cl (stereo not shown) | -71.1 |
| CC1CC(C)CN(CCCNC(=O)C2CCCN(S(=O)(=O)N3CC(C)CC(C)C3)C2)C1 (stereo not shown) | -61 |
